Hit rate of the full screen: of about 53,000 sequences, about 3,700 (7%) were called active. The sample as a whole holds a higher share of actives than the screen did. A number with no mark means an inactive call.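 The calls were made as follows: active = gene knockdowns whose robust z-score for IL-1 alpha signal is at least 2 or at most -2, so actives lie on both sides; inactive = the rest.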

A short description of the assay: Components of the Cytosolic LPS Sensing Pathway: Gene Identification via Genome-wide siRNA Screen.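 Also: robust z of the log signal after scaling to non-targeting control siRNA wells of the plate.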 To be noted: RAW264.7 macrophages, IL-1a HTRF, actives lie on both sides, screened at 100 nM (by protocol), cells primed 5 h with Pam3CSK4 first. The method, boiled down:
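Three distinct siRNAs per gene were tested singly at 100 nM in RAW264.7 macrophages. Following Pam3CSK4 priming and 24 hour LipidA transfection, IL-1a secretion was read by HTRF.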
In the case of CGGCCUAACAGCCAGACUUTT against 1700013G24Rik, the z-score was 0.9.
On to GGAAAAUCACUUCAUUCACTT against Ltk, for which the z-score is 0.893.
The figure for GGGACGACUCUUUCUUAUGTT against Olfr1264 is 0.822; for GCCGGUAAAAUUAAGGUGATT against Cyp2j9 it is -0.13; for GGACCAGACGAACAGUGAUTT against Surf2 it is 2.28 (active).
On to GGAGGAGUUCCAGAUCCACTT against Pald1, for which the z-score is -0.356.
On to GCUCAGUAAUCGCUGUCUATT against Olfr91, for which the z-score was -0.62.
For GGAGCUGUCUCUACGAAACTT against Myoz3, the z-score is 1.27.
In the case of GGUGAAGACAGAAUUUCCGTT against 1700128F08Rik it was -1.01.
In the case of GGAAAUGUUUAUCACGGUUTT against Scube2 it was 2.05 (active); in that of GGUUGUUAGGAAUCGAUCCTT against Rps26, 0.964.
With GCGGAUGAUCAAGAAUCGATT against Atf6b, the z-score is -0.421.
In the case of CCUCUACAAUGUAACCAACTT against Kir3dl2 it was -0.183; in that of GGAAGUUUCUGGAAACACATT against Mbd3, -0.487; in that of GGAAGCUCUUAAAAGGUUGTT against Hdhd2, 0.226.
In the case of GUUCUGCUUUUUGUCAUAUTT against Olfr1431 it was -0.79.
In the case of GCUUCAACCCGGUCACACUTT against Kif6 it was 2.81 (active).
As for CCCAAAGCCCUUUUAAACUTT against Hmbs, the z-score was 0.301.
In the case of GCUCAACUUGGAAUUGGAGTT against Arhgap29 it was 2.28 (active); in that of GCUGCACGCACUGAUCAAGTT against Tjap1, 1.02.
The figure for GCCUUUGCACAGUUUGGACTT against BC002059 is -1.13; for CCAUCUUGAAGAUUCGUUCTT against Olfr486 it is -1.24.
Consider GCCUGUUAAUAUGCUGUAATT against Gpr83, for which the z-score is -0.0705.
The figure for GGAGCCUCUAGGAAACAAATT against Slc28a3 is 0.309; for CCUCAACACUCAGCUCAAUTT against Ifna14 it is -2.67 (active); for CGGGUGAGUGGAAAAACCATT against Atg9b it is -0.282.
Turning to CCUGUACCCGAACAUACCATT against Fabp12, the z-score is -1.06.
On to CCCUGCUCUCACUUGUUUATT against Olfr643, for which the z-score is -0.446.
The figure for GGUUAAGUUCCUCUGGAACTT against Pnliprp2 is -0.0719.
The figure for GGAAACAGCACAACAAACGTT against Adam26a is 2.93 (active); for GCACCUUCAGCUAUCUAACTT against Nepn it is 0.478; for GCAUAUGGCACCACAUUGUTT against Psg25 it is 0.0646.
As for GGUGGUUUUUUGUUGUUGUTT against Lhfpl4, the z-score is 0.277.
GGAAGGACUGUCAAAUGGCTT against Med11: the z-score was -0.171.
Take GGACCACAGAAGUUCUCAUTT against Pira2: the z-score was -2.88 (active).
The figure for GCACGCUAUUGGCUAUGAGTT against BC052040 is -0.0182; for GAAGUCGGUGGACAAGAACTT against Cebpa it is 0.662.
In the case of CCAAAACCUCAUGCUGAAATT against Zfp758 it was 0.396; in that of GGCAUGGAAUCUGUUGUACTT against Olfr603, 2.45 (active); in that of GGAGUGAGACAAUUCUCACTT against Sprr2k, 0.555.
The figure for GCCAUUGGAGUAUAUCUUGTT against Olfr873 is -0.273.
Take GGCAAUGGUUCAGCAGUGGTT against Eef1e1: the z-score is -0.564.
The figure for GGAGUCUCCUUAUAUUAAUTT against Alcam is 0.896; for CGGUACAAGCUAGACCUCATT against Mettl26 it is 0.493.
With GCAUCAUCACCACCAUCACTT against Pou3f3, the z-score was -0.598.
In the case of GGAAUUGGUUCAGAAAUAUTT against Rtn4 it was 3.09 (active).
For CCCAUACUGUCACUUUAAGTT against H2bc8, the z-score was -2.23 (active).
In the case of GGAUGUGGAGUCACUGAUGTT against Ccdc91 it was -0.863; in that of CGGAUACCGUAGUUUGGUGTT against Lipe, 1.51.
The figure for CCAAGUCAGUGCUGUAAAGTT against F830104G03Rik is -1.58; for GCAUAAACUAACCACUUAGTT against Evi2b it is -1.77.
The figure for GCUUCACGAUUAAAACUAATT against Ltb4r1 is 0; for CCUACGUCCAGUAGUGCAGTT against Ahdc1 it is 1.43.
With GCGGUUCGCUGUUUGUUUCTT against Zbtb11os1, the z-score was 2.54 (active).
As to GGAGAUUUACUGCUCGCUGTT against Pik3r6, the z-score was 0.0343.
Turning to GGGAGUAAAGAAAAUGUUATT against Atxn2, the z-score was -0.112.
In the case of GGCCUCUGAGGACAAGUUUTT against Als2cl it was 0.0383; in that of GGUGAUUGUCAAGAUUAUGTT against Olfr651, -2.1 (active).
In the case of GGAUAAUGAGCUGAACAUATT against Nek7 it was -0.0844.
In the case of CCAGUGGAGUAAACUGUAATT against Ltbp1, the z-score is 2.24 (active).
In the case of UAUCGUCCACAACUACUCATT against Epn1 it was 1.14; in that of CCUGUCAUCACACUCGAGGTT against Coro6, -0.00248.
In the case of GGUUGUCGCCAGAAUCAAGTT against Slc9a3r2 it was 2.28 (active); in that of CCUUGUACCCAGUAAAGUCTT against Mab21l4, 0.586.
Turning to GGAGACAACAACAAGACAUTT against Tbk1, the z-score is 3.12 (active).
In the case of GGAGCUCCAUGACAUGUUUTT against Stx3 it was -0.37.
In the case of GGAAGGUCAUGUGAAUAUCTT against A930002I21Rik it was -1.6; in that of GCCUAAGCCUACCAAACGATT against Ints3, 0.0965; in that of CCCUGGGCAGUUUGCAUGUTT against Dgcr2, 0.815.
The figure for GGAGCUGAGAAACAAGAUUTT against Bspry is -0.972.
Take GGAGAAGCCAGGAGUUUACTT against Klk6: the z-score is 1.71.
In the case of GCAAGAACAUUAUGAAAGUTT against Epb41 it was 0.905.
CCCAGAGCCAGGUUCAAACTT against AY702103: the z-score was 0.78.
In the case of GCUAUUGGAGGAAUGUAUCTT against Rasgrp4 it was -1.51; in that of GGGUUUAGAAAGAUGAAUGTT against Tbcel, -0.189; in that of CCGCCGAUCUACUAGUGGUTT against Slc6a2, 0.46.
In the case of GGAAAGUCCUUCAUCAGCATT against Cep120 it was -2.91 (active).
For GGCUGUGGAUCUUCUCUGUTT against Cnksr3, the z-score was -1.05.
The figure for GGACAAAGAGGCAAUGGGATT against Dnajb9 is 1.08.
In the case of GGCCAACACUAACACAGACTT against Tmem268 it was -0.357; in that of GGAUCUUGAGUUGGAGUCCTT against Nupr1l, -0.319; in that of GGGCAGAGUGGAGUAUCUGTT against Cbx4, -1.35.
In the case of GGAUAUCCUUUCAAUAGAATT against Mcf2 it was -0.225.
Take GCGAAAUCCUGGGCUACUCTT against Dyrk4: the z-score is -0.32.
The figure for GGCUCACAAGGAAGAGAUCTT against Cstad is -0.29; for GGAUGAAGAGAAAGUUCUATT against Mak it is 2.49 (active); for CGCAUGACCUUCCAGAUGCTT against Myoz1 it is 0.49.
In the case of CCGACAUUCGAGUUUUGCGTT against Rrp9 it was -0.532; in that of “GGAUAUAACCAUCCUCUGUTT against Zscan29”, 0.578; in that of GGCCGUCACUACUCUGAAATT against Mgst2, -2.29 (active).
In the case of GCAGCAAUACAUCCUUCAUTT against Cdh1 it was 1.12.
As to CCAAACUUAAACAUGUUGUTT against Ddx21, the z-score was 0.364.
With CCUUCAGUGGUUUGAACCGTT against Dnd1, the z-score was 2.59 (active).
On to GGCACACAAACAAUUGGUATT against Rrp36, for which the z-score was -0.318.
The figure for GGUAGAAUCCGGUUACCACTT against Tox is 0.704; for GGUGCUUCCAGAAUCUUUATT against Epha5 it is 0.517; for GGUCCAAUUACUGAAGGUUTT against Spaca7 it is 2.09 (active).
In the case of GGAGGAGUUUGACUUCGACTT against Alox12 it was -0.109.
In the case of GGUCCCUUGAUGUCGAUUATT against Stt3b it was -1.15; in that of GCCAAUAAAGUCGGUGAAATT against H2aj, -0.244; in that of GCUCUAGAAAGUUACAGAUTT against Crtam, 0.317.
Regarding GGUUAUUUCGGGAGAUAAGTT against Nudcd1, the z-score is -0.351.
In the case of GGGCUGUUUGUAGCAGAUUTT against Olfr1279 it was -1.12; in that of GCCUCAUCCCUAUAGUCCUTT against Spaca9, -0.257; in that of GGCCAAUGCACUGUGUUACTT against Tinag, 1.25.
The figure for GGAGAUCGAUAUUCGACUATT against 4933434E20Rik is -2.48 (active); for GCUAGAUCCAUCCAUAUAGTT against Misp it is -1.26.
Turning to GGUACUUCUCAUGGAUAAATT against Vps45, the z-score was -0.234.

Values taken from PubChem BioAssay AID1508600 (Functional Genomics Laboratory (NCATS/FGL), 2020).
